HSF1 inhib: HSF1 inhibition | NIH3T3-HGL HSE-luciferase, MG132-induced, luminescence 8 h; active compounds read low | activity change, negative = inhibition, % at 7.5 µM (by protocol) | actives 0.77% (n = 300,000);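 active = more than half of replicate wells show activity change below -50%, luminescence cut by over half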;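 note: luciferase reports HSF-1 transcriptional activity via heat shock element; 0% = median of DMSO wells and -100% = zero luminescence signal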
FXN GAA850 act: frataxin GAA850 promoter activation | HEK293 lucGAA850 FXN promoter luciferase reporter, 24 h; percent of 10 µM SAHA response | actives 0.56% (n = 360,000) | AID 540364 | activation, % at 6 µM;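 active = activation above the average of all compounds screened plus 3 SD, cutoff fixed separately per campaign, cut at about 7.5% in these data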;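 note: 0% = DMSO wells and 100% = 10 µM SAHA wells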
HSF1 activator: increases HSF-1 driven luciferase reporter signal; NIH3T3-HGL HSF-1 luciferase reporter, MG132, 8 h; 100% = twice DMSO control signal; activation, % at 9 µM; actives 1.7% (n = 300,000); AID 504408;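 active = mean replicate activation of at least 50% with a set share of replicates each reaching 50%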;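 note: 0% = median of the neutral control wells and 100% = twice that signal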
AHR activator: activates the human aryl hydrocarbon receptor; AHR-responsive luciferase reporter cells, luminescence; actives 2.5% (n = 320,000); activation, % at 5 µM; P35869; in the data active = activation above about 47%;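 note: 0% = vehicle wells and 100% = reference agonist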
Target sequence (P35869 whole entry, looked up): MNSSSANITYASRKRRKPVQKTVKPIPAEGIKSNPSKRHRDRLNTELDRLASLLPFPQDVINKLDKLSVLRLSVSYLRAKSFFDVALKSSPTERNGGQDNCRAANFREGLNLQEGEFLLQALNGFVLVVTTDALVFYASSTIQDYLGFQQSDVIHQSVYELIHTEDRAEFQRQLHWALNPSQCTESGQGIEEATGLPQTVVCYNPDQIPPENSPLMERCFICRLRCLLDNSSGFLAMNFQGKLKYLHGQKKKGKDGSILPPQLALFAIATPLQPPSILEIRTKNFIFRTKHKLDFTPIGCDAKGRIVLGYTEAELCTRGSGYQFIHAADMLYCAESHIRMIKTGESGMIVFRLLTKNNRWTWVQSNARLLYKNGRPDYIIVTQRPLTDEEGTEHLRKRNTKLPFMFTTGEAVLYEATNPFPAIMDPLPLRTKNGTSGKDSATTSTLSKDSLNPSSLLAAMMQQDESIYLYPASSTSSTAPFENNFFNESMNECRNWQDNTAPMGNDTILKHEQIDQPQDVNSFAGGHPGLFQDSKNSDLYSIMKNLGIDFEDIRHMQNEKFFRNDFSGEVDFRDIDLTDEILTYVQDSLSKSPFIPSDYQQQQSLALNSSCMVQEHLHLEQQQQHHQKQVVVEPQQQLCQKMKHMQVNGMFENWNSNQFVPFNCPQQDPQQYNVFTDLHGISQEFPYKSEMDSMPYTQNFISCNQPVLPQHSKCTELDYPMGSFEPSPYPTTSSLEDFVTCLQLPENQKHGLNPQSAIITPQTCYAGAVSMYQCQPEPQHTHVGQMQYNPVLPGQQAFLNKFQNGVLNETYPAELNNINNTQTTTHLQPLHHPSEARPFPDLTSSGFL
Numbers without * were called inactive. Most compounds without a hit are left out; they make up all but 4.6% or so of the library.

How did COc1ccc(N=c2oc3ccc(OC)cc3cc2-c2nc3ccccc3[nH]2)cc1 do in these assays?
HSF1 inhib: 31; FXN GAA850 act: 0; HSF1 activator: 58*; AHR activator: 24

How did NC(=O)N/N=C/c1ccccc1OC(=O)c1cc2ccccc2oc1=O do in these assays?
HSF1 inhib: 22; FXN GAA850 act: 5; HSF1 activator: 34; AHR activator: 3

Results for CCOc1ccc(N2CC(C(=O)N3CC(C)OC(C)C3)CC2=O)cc1 (centres undefined) ?
HSF1 inhib: -4; FXN GAA850 act: 2; HSF1 activator: -18; AHR activator: -1

Results for Cc1ccc2nc(SCc3nnc(-c4cccs4)o3)[nH]c2c1 ?
HSF1 inhib: 11; FXN GAA850 act: 1; HSF1 activator: 28; AHR activator: 60*

What do the screens show for `O=[N+]([O-])c1ccc(N2CCN(C(=S)NCc3ccc(Cl)cc3)CC2)cc1`?
HSF1 inhib: 1; FXN GAA850 act: -1; HSF1 activator: 2; AHR activator: -5

What do the screens show for `CN1N=C2c3ccccc3CCC2C1c1ccc(Cl)cc1` (centres undefined)?
HSF1 inhib: -34; FXN GAA850 act: 1; HSF1 activator: -30; AHR activator: 66*

How did O=C(Nc1ccccc1)c1ccc(NC(=O)C2CC2)cc1 do in these assays?
HSF1 inhib: 27; FXN GAA850 act: 3; HSF1 activator: 54*; AHR activator: -2

Results for O=C(NCCc1ccccc1)c1ccccc1C(=O)NCCc1ccccc1 ?
HSF1 inhib: 11; FXN GAA850 act: 1; HSF1 activator: 25; AHR activator: 70*

Results for O=C1N(CCCCN2C(=O)C3(OCCO3)c3ccccc32)c2ccccc2C12OCCO2 ?
HSF1 inhib: 2; FXN GAA850 act: -2; HSF1 activator: -1; AHR activator: 60*

Results for O=C(NC(=S)N1CCN(c2ccc(Cl)cc2[N+](=O)[O-])CC1)c1cccs1 ?
HSF1 inhib: -66*; FXN GAA850 act: 3; HSF1 activator: -68; AHR activator: 1

What do the screens show for `COc1ccc2c(c1)CCC/C2=N/OC(=O)c1ccccc1OC`?
HSF1 inhib: 3; FXN GAA850 act: 0; HSF1 activator: 16; AHR activator: 2

How did c1ccc2c(-c3nnc(SCc4cn5ccccc5n4)o3)c[nH]c2c1 do in these assays?
HSF1 inhib: 3; FXN GAA850 act: 1; HSF1 activator: 32; AHR activator: -2

Results for COc1c2ccoc2c(OCC=C(C)C)c2oc(=O)ccc12 ?
HSF1 inhib: 6; FXN GAA850 act: -3; HSF1 activator: -4; AHR activator: 9

What do the screens show for `O=C1CC(N2C(=O)/C(=C/C=C/c3ccccc3)SC2=S)C(=O)N1c1ccccc1` (centres undefined)?
HSF1 inhib: 28; FXN GAA850 act: 2; HSF1 activator: 83*; AHR activator: 2

How did CC1(C(=O)O)CCC(C(=O)NNC(=O)c2ccccc2O)C1(C)C (centres undefined) do in these assays?
HSF1 inhib: 0; FXN GAA850 act: 2; HSF1 activator: -17; AHR activator: 7

What do the screens show for `Fc1ccccc1-c1csc(=Nc2cccnc2)n1CCCn1ccnc1`?
HSF1 inhib: -18; FXN GAA850 act: -3; HSF1 activator: -20; AHR activator: 70*

What do the screens show for `O=C(CCC(=O)N1CCN(c2ccc(O)cc2)CC1)c1ccc(Br)cc1`?
HSF1 inhib: 40; HSF1 activator: 91*; AHR activator: 1

How did CCCCc1cc(=O)oc2cc(C)cc(OCC(=O)NCc3cccnc3)c12 do in these assays?
HSF1 inhib: 11; FXN GAA850 act: -1; HSF1 activator: 6; AHR activator: 17

Results for COc1cccc(N(C(=O)Cn2nnc(-c3ccc(Cl)cc3)n2)C(C(=O)NCC2CCCO2)c2ccc(C)cc2)c1 (centres undefined) ?
HSF1 inhib: -7; FXN GAA850 act: 0; HSF1 activator: 8; AHR activator: 4

Results for O=S(=O)(CCCc1ccccc1)c1ncn[nH]1 ?
FXN GAA850 act: 1; AHR activator: 2

Results for Cc1sc2ncnc(N3CCN(C(=O)c4ccco4)CC3)c2c1C ?
HSF1 inhib: 2; FXN GAA850 act: 2; HSF1 activator: -11; AHR activator: 55*

How did COc1cccc(C(=O)NC(=S)Nc2ccccc2N2CCCCC2)c1 do in these assays?
HSF1 inhib: 4; FXN GAA850 act: -1; HSF1 activator: -2; AHR activator: 73*

Results for CCN1C(=O)c2ccccc2S(=O)c2ccc(C(=O)NCc3ccc(OC)cc3)cc21 (centres undefined) ?
HSF1 inhib: -87*; FXN GAA850 act: 1; HSF1 activator: -90; AHR activator: 14

Results for O=C(/C=C/c1cccc([N+](=O)[O-])c1)c1ccc([N+](=O)[O-])o1 ?
HSF1 inhib: 32; FXN GAA850 act: -14; HSF1 activator: 54*; AHR activator: -2

Results for Cc1ccc(-n2c(O)c(C=NC3CCS(=O)(=O)C3)c3ccccc3c2=O)c(C)c1 (centres undefined) ?
HSF1 inhib: -4; FXN GAA850 act: -2; HSF1 activator: -6; AHR activator: -2

How did O=C1Nc2ccc(F)cc2C12Nc1ccccc1-c1nnc(SCc3ccccc3)nc1O2 (centres undefined) do in these assays?
HSF1 inhib: 1; FXN GAA850 act: 1; HSF1 activator: 11; AHR activator: 21

What do the screens show for `Cc1[nH]c2ccccc2c1/C=N/NC(=O)CCC(=O)Nc1ccccc1`?
FXN GAA850 act: 2; AHR activator: 18

What do the screens show for `O=C(N/N=C1\CC(c2ccccc2)Oc2ccccc21)c1ccc(O)cc1` (centres undefined)?
HSF1 inhib: 35; FXN GAA850 act: 0; HSF1 activator: 71*; AHR activator: 29

How did Cc1ccc(NC(=O)c2cncc(Br)c2)cc1S(=O)(=O)N(C)C do in these assays?
HSF1 inhib: 15; FXN GAA850 act: 6; HSF1 activator: 22; AHR activator: 67*

How did Clc1ccc2oc(-c3cccnc3)nc2c1 do in these assays?
HSF1 inhib: 16; FXN GAA850 act: 5; HSF1 activator: 22; AHR activator: 4

What do the screens show for `c1ccc2c(C3OCC4(CCCC4)CO3)cccc2c1`?
FXN GAA850 act: 2

Results for Cc1ccc2[nH]c3c(c2c1)CCN(C)C3 ?
HSF1 inhib: -71*; FXN GAA850 act: 1; HSF1 activator: -77; AHR activator: 8

What do the screens show for `CC1(C)CC(=O)/C(=C\c2cccc([N+](=O)[O-])c2)C(C)(C)N1`?
HSF1 inhib: 52; FXN GAA850 act: 2; HSF1 activator: 76*; AHR activator: 3

How did C#CCOCCOCCOCCNc1nc(N2CCN(C(=O)[C@H](CCCN=C(N)N)n3cc(C(N)[C@H](C)CC)nn3)CC2)nc(N2CCN(C(=O)[C@H](CC(N)=O)n3cc(C(N)[C@@H](C)CC)nn3)CC2)n1 (some centres undefined) do in these assays?
FXN GAA850 act: -2; AHR activator: -1

How did Cc1ccc(S(=O)(=O)N2CCN(C(=O)CN3CCOCC3)C2)cc1 do in these assays?
HSF1 inhib: -4; FXN GAA850 act: -1; HSF1 activator: -2; AHR activator: 1

What do the screens show for `O=C(COC(=O)/C=C/C(=O)OCC(=O)Nc1ccccc1F)Nc1ccccc1F`?
HSF1 inhib: 53; FXN GAA850 act: 0; HSF1 activator: 66*; AHR activator: -2

How did COc1ccc(CNC(=O)c2nc(S(=O)(=O)Cc3ccccc3)ncc2Cl)cc1 do in these assays?
HSF1 inhib: 227; FXN GAA850 act: 6; HSF1 activator: 248*; AHR activator: 2
